tested on: T1, PIP5K2C; details: concentration: 1 μM, replicates: in singlicate; n = 1
T1 construct: gene PIP4K2C
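Also: KINOMEscan kinase panel screen.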

| Compound | %Inh [%] |
| --- | --- |
| c1ccc(-c2ccnc3[nH]ccc23)cc1 [SB-693578] | 18 |
| O=C(Nc1n[nH]c2nc(-c3cccs3)c(Br)cc12)C1CCCC1 [SB-743341] | 0 |
| CN1c2ccc(-c3ccc(C(N)=O)cc3)cc2-c2[nH]ncc2S1(=O)=O | 64 |
| Fc1ccc(-c2nc3n(c2-c2ccncc2)CCS3)cc1 [GI98581] | 12 |
| CCc1ccc(-c2ccc3c(c2)-c2n[nH]cc2S(=O)(=O)N3C)cc1 | 16 |
| COC(=O)c1cccc(NC(=O)NC2CCN(c3ccnc(Nc4ccc(F)cc4)n3)C2)c1 (stereo not shown) [GSK1379725] | 0 |
| COc1cccc(CNC(=O)NC2CCN(c3ccnc(Nc4ccc(F)cc4)n3)C2)c1 (stereo not shown) [GSK1379723] | 26 |
| CNc1cc(-c2ccc3c(N)n[nH]c3c2)nc(N)n1 [GSK2224810] | 27 |
| Cc1ccc(NC(=O)Nc2ccccc2F)cc1-c1ccc(C(=O)Nc2ccncc2)cc1 [GSK1398477] | 0 |
| CS(=O)(=O)Cc1ccc(Nc2nccc(-c3c(-c4cccc(NC(=O)C5CCCCC5)c4)nn4ncccc34)n2)cc1 [GSK350559] | 83 |
| Cc1cccc2c(-c3ccncn3)c(-c3ccc(F)cc3)nn12 [GW515532] | 0 |
| Cc1ccc(NC(=O)c2ccc(Cl)cc2)cc1-c1ccc(C(=O)Nc2ccncc2)cc1 [GSK1398467] | 33 |
| COc1ccc(CSc2nnc(-c3ccc4c(c3)CCO4)o2)cc1 | 14 |
| Cc1ccccc1-c1cc(-c2c[nH]nc2-c2ccccn2)ccn1 [GW680061] | 28 |
| COC(=O)C(Cc1ccccc1)NC(=O)NC1CCN(c2ccnc(Nc3ccc(F)cc3)n2)C1 (stereo not shown) [GSK1379714] | 36 |
| COc1ccc2cc(-c3nc(-c4ccccc4C(C)C)[nH]c3-c3ccncc3)ccc2c1 [SB-660566] | 0 |
| Nc1cccc(-c2ccc3c(N)n[nH]c3c2)n1 [GSK2192730] | 0 |
| O=C1NC(=O)C(c2ccc(Cl)cc2)=C1Nc1ccc(O)cc1 [SB-340867] | 0 |
| CCn1c(-c2c(N)noc2C)nc2cnccc21 [SB-737856] | 6 |

| Compound | %Inh [%] |
| --- | --- |
| COC(=O)c1cccc(NC(=O)NC2CCN(c3ccnc(Nc4ccc(OC)cc4)n3)C2)c1 (stereo not shown) [GSK1379746] | 48 |
| Cc1ccc(NC(=O)Nc2ccc(Cl)cc2)cc1-c1ccc(C(=O)Nc2ccncc2)cc1 [GSK1398472] | 2 |
| COc1ccc(Nc2nccc(N3CCC(NC(=O)c4cc5ccccc5s4)C3)n2)cc1 (stereo not shown) [GSK1379738] | 47 |
| CC(=O)c1cccc(NC(=O)NC2CCN(c3ccnc(Nc4ccc(F)cc4)n3)C2)c1 (stereo not shown) [GSK1379710] | 22 |
| Cc1ccccc1Cn1ccn2c(=O)cc(N3CCOCC3)nc12 [GSK2269905] | 10 |
| CS(=O)(=O)CCNCc1nc(-c2ccc3ncnc(Nc4ccc5c(cnn5Cc5ccccc5)c4)c3c2)cs1.Cl.Cl [GW569716] | 41 |
| O=C1NC(=O)C(c2ccc(Cl)cc2)=C1Nc1cccc(Cl)c1 [SB-317651] | 20 |
| Cc1ccc(-c2nc(Nc3ccncc3)c3ccccc3n2)s1 [GSK189015] | 1 |
| Cc1ccc(NC(=O)Nc2ccc(Cl)c(C(F)(F)F)c2)cc1-c1ccc(C(=O)Nc2ccncc2)cc1 [GSK1398470] | 8 |
| Cn1cncc1-c1cc2c(Nc3ccc(OCc4ccccc4)cc3)ncnc2cn1 [GW281179] | 26 |
| COc1ccc(CSc2nnc(-c3ccc4ncsc4c3)o2)cc1C(F)(F)F | 11 |
| O=C(Nc1n[nH]c2cc(-c3ccsc3)ccc12)C1CC1 [SB-732932] | 3 |
| O=C(Nc1n[nH]c2nc(-c3cccs3)c(Br)cc12)C1CC1 [SB-735297] | 0 |
| CNCc1ccc2nc(NC(=O)c3ccc(C(C)(C)C)cc3)cn2c1 | 30 |
| Cc1c(Cn2c(C)c(C)n3c(=O)cc(N4CCOCC4)nc23)cccc1C(F)(F)F [GSK2328680] | 7 |
| CC(C)c1ccc(O)cc1Nc1ccnc2ccc(C(F)(F)F)cc12 [GW482059] | 0 |
| CSc1ccc(-c2nc3n(c2-c2ccncc2)CCC3)cc1 [SKF-105561] | 0 |
| O=c1cc(N2CCOCC2)nc2n(Cc3ccccc3F)ccn12 [GSK2297428] | 0 |

— article PMC5540273 (PLoS ONE, 2017)
